Measured values: PubChem BioAssay (NCATS)
Values joined by “and” are separate entries in the source; they are usually repeats but may differ in a detail not shown here. Equal values may be shown once. Records with an inconclusive call do not appear. Active and inactive are the calls of the source. Unless noted, calls follow the shape of the dose curve; as a rule, active = well fitted curve in the direction sought with a large enough effect; inconclusive = small, poorly fitted or top-dose-only effect, or another doubt; inactive = no such curve, though single readings can be large; an effect the other way counts as inactive or inconclusive.

Experiments:
[1] = test system: NIH3T3; experiment: qHTS assay to identify novel small-molecules to repurpose for Merkel cell carcinoma treatment (AID 1296009); conditions: MCC and control cell lines, CellTiter-Glo viability, 72 h; at 44.8 µM (top of the series) unless noted; also: nearly all actives have a fitted effect of over 60% in size
In short: (§1)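 Cells were incubated with compound for 72 hr at 37 degree celsius before CellTiter-Glo addition. Luminescence was normalized with no-cell wells as full cytotoxicity and DMSO as baseline.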

[2] = test system: UISO; experiment: as above; conditions: MCC and control cell lines, CellTiter-Glo viability, 72 h; series mostly up to 46 µM
In short: as §1

[3] = test system: WaGa; experiment: as above; conditions: MCC and control cell lines, CellTiter-Glo viability, 72 h; series mostly up to 46 µM
In short: as §1

[4] = test system: C33A; experiment: Primary qHTS to identify gynecologic anti-cancer compounds using libraries of approved drugs and bioactive compounds (AID 1345084); conditions: Gynecologic cancer cell panel viability, ATPlite luminescence, 48 h; series mostly up to 57.5 µM; also: % is scaled to controls: 0 for no effect and ±100 for the full control effect; nearly all actives have a fitted effect of over 55% in size
In short: (§2)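 Luminescence from the ATPlite ATP-monitoring reagent indicates viable cell number; lower signal means cytotoxicity. Cells received compound 16 h after seeding and were exposed for 48 h across five concentrations.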

[5] = test system: CAOV3; experiment: as above; conditions: Gynecologic cancer cell panel viability, ATPlite luminescence, 48 h; series mostly up to 57.5 µM
In short: as §2

[6] = test system: CASKI; experiment: as above; conditions: Gynecologic cancer cell panel viability, ATPlite luminescence, 48 h; series mostly up to 57.5 µM
In short: as §2

[7] = test system: Es-2; experiment: as above; conditions: Gynecologic cancer cell panel viability, ATPlite luminescence, 48 h; series mostly up to 57.5 µM
In short: as §2

[8] = test system: HeLa; experiment: as above; conditions: Gynecologic cancer cell panel viability, ATPlite luminescence, 48 h; series mostly up to 57.5 µM
In short: as §2

[9] = test system: Hek293T; experiment: as above; conditions: Gynecologic cancer cell panel viability, ATPlite luminescence, 48 h, control line for the selectivity index; series mostly up to 57.5 µM
In short: as §2

[10] = test system: JEG-3; experiment: as above; conditions: Gynecologic cancer cell panel viability, ATPlite luminescence, 48 h; series mostly up to 57.5 µM
In short: as §2

[11] = test system: OV90; experiment: as above; conditions: Gynecologic cancer cell panel viability, ATPlite luminescence, 48 h; series mostly up to 57.5 µM
In short: as §2

[12] = test system: PA-1; experiment: as above; conditions: Gynecologic cancer cell panel viability, ATPlite luminescence, 48 h; series mostly up to 57.5 µM
In short: as §2

[13] = test system: Tov-21-G; experiment: as above; conditions: Gynecologic cancer cell panel viability, ATPlite luminescence, 48 h; series mostly up to 57.5 µM
In short: as §2

[14] = test system: Tov112D; experiment: as above; conditions: Gynecologic cancer cell panel viability, ATPlite luminescence, 48 h; series mostly up to 57.5 µM
In short: as §2

[15] = test system: SKOV3; experiment: as above; conditions: Gynecologic cancer cell panel viability, ATPlite luminescence, 48 h; series mostly up to 57.5 µM
In short: as §2

[16] = Drug repurposing screens with cells derived from glioblastoma tumor samples (AID 1345199); conditions: GBM patient neurospheres viability, ATP luminescence, 48 h; also: nearly all actives have a fitted effect of over 40% in size; also: potency is read from the fitted curve at half-maximal effect; as to activity, negative = cell killing: % is scaled to controls: 0 for no effect and ±100 for the full control effect
In short: (§3)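 Four patient lines of CD133+ GBM neurospheres were screened at several concentrations; hits were retested in those lines plus three slower-growing GBM lines, using 48-hour treatment and ATP-based viability.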

[17] = test system: astro; experiment: as above; conditions: viability, ATP luminescence, 48 h; series mostly up to 45.9 µM
In short: as §3

[18] = target: Nuclear receptor subfamily 1 group I member 2 (Rattus norvegicus) (UniProt Q9R1A7); experiment: qHTS assay for small molecule activators of the rat pregnane X receptor (rPXR) signaling pathway (AID 651751; call rule not given here; also: 0% is about no effect); conditions: rPXR reporter cells, luciferase (One-Glo), 24 h
Nuclear receptor subfamily 1 group I member 2 (Rattus norvegicus), sequence (Q9R1A7 whole entry, looked up): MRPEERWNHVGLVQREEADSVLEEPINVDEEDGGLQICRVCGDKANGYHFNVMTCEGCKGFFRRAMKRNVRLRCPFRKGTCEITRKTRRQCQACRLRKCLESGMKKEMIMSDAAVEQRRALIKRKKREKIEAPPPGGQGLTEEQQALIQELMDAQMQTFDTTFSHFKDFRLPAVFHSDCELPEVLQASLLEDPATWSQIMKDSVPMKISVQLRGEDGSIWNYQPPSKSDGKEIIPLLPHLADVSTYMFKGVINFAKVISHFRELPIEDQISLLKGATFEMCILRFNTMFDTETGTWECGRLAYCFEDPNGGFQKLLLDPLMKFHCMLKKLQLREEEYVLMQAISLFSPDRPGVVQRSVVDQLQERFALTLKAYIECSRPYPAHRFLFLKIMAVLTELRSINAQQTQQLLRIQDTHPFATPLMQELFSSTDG

[19] = at 45.9 µM (top of the series), tumour line B
[20] = at 45.9 µM (top of the series), tumour line D
[21] = at 46 µM (top of the series), tumour line A

FC(F)(F)c1cccc(C2=CCN(CCc3ccc4ccccc4c3)CC2)c1
inactive: outcome [1] | Potency [2] | Potency [3] | Potency [4] | Potency [5] | Potency [6] | Potency [7] | Potency [8] | Potency [9] | Potency [10] | Potency [11] | Potency [12] | Potency [13] | Potency [14]

O=C1CC[C@@]2(O)[C@H]3Cc4ccc(O)c5c4[C@@]2(CCN3CC2CC2)[C@H]1O5
inactive: outcome [1] | Potency [2] | Potency [3] | Potency [4] | Potency [5] | Potency [6] | Potency [7] | Potency [8] | Potency [9] | Potency [10] | Potency [11] | Potency [12] | Potency [15] | Potency [13] | Potency [14] | activity, negative = cell killing [16, 19] 1.04% | activity, negative = cell killing [16, 20] -3.21%

COc1ccc(C(CN(C)C)C2(O)CCCCC2)cc1 (stereo unspecified)
inactive: outcome [1] | Potency [2] | Potency [3] | Potency [4] | Potency [5] | Potency [6] | Potency [7] | Potency [8] | Potency [9] | Potency [10] | Potency [11] | Potency [12] | Potency [15] | Potency [13] | Potency [14] | activity, negative = cell killing [16, 19] -10.5% | activity, negative = cell killing [16, 20] 1.59% | activity, negative = cell killing [16, 21] -20% | Potency [17]

CCN(CC)CCN1C(=O)CN=C(c2ccccc2F)c2cc(Cl)ccc21
active: Potency ([16]; tumour line A) 14.1 µM
inactive: outcome [1] | Potency [2] | Potency [3] | Potency [4] | Potency [5] | Potency [6] | Potency [7] | Potency [8] | Potency [9] | Potency [10] | Potency [11] | Potency [12] | Potency [15] | Potency [13] | Potency [14] | activity, negative = cell killing [16, 19] -20.2%

CC(C)(C)NCC(O)c1cc(Cl)c(N)c(Cl)c1 (stereo unspecified)
inactive: outcome [1] | Potency [2] | Potency [3] | Potency [4] | Potency [5] | Potency [6] | Potency [7] | Potency [8] | Potency [9] | Potency [11] | Potency [12] | Potency [15] | Potency [13] | Potency [14] | activity, negative = cell killing [16, 19] -4.05% | activity, negative = cell killing [16, 20] -25.9%

CCN(C(C)=O)c1cccc(-c2ccnc3c(C#N)cnn23)c1
inactive: outcome [1] | Potency [2] | Potency [3] | Potency [4] | Potency [5] | Potency [6] | Potency [7] | Potency [8] | Potency [9] | Potency [11] | Potency [12] | Potency [15] | Potency [13] | Potency [14] | activity, negative = cell killing [16, 19] -13.5% | activity, negative = cell killing [16, 20] -2.81% | Potency [17]

C#CCOC(C(=O)OCCN(C)C)(c1ccccc1)c1ccccc1
inactive: outcome [1] | Potency [2] | Potency [3] | Potency [4] | Potency [5] | Potency [6] | Potency [7] | Potency [8] | Potency [9] | Potency [11] | Potency [12] | Potency [13] | Potency [14] | activity, negative = cell killing [16, 19] 3.88% | activity, negative = cell killing [16, 20] 1.28%

O=c1[nH]c2ccccc2n1CCCN1CCC(n2c(=O)[nH]c3cc(Cl)ccc32)CC1
inactive: outcome [1] | Potency [2] | Potency [3] | Potency [4] | Potency [5] | Potency [6] | Potency [7] | Potency [8] | Potency [9] | Potency [10] | Potency [11] | Potency [12] | Potency [15] | Potency [13] | Potency [14] | activity, negative = cell killing [16, 19] -24.9% | Potency [17]
active: Potency ([16]; tumour line A) 2.82 µM

CCCC(C)(COC(N)=O)COC(=O)NC(C)C (stereo unspecified)
inactive: outcome [1] | Potency [2] | Potency [3] | Potency [4] | Potency [5] | Potency [6] | Potency [7] | Potency [8] | Potency [9] | Potency [11] | Potency [12] | Potency [15] | Potency [13] | Potency [14] | activity, negative = cell killing [16, 19] -7.57% | activity, negative = cell killing [16, 20] -17.6% | Potency [17] | max response [18] 6.19% and 1.57%

CC(C)=CC1C(C(=O)OCc2cccc(Oc3ccccc3)c2)C1(C)C (stereo unspecified)
active: Potency ([16]; tumour line A) 12.6 µM
inactive: outcome [1] | Potency [2] | Potency [3] | Potency [4] | Potency [5] | Potency [6] | Potency [7] | Potency [8] | Potency [9] | Potency [11] | Potency [12] | Potency [15] | Potency [13] | Potency [14] | activity, negative = cell killing [16, 19] -17.7% | activity, negative = cell killing [16, 20] -26.5% | Potency [17]

O=[N+]([O-])c1cc([As](=O)(O)O)ccc1O
inactive: outcome [1] | Potency [2] | Potency [3] | Potency [4] | Potency [5] | Potency [6] | Potency [7] | Potency [8] | Potency [9] | Potency [10] | Potency [11] | Potency [12] | Potency [15] | Potency [13] | Potency [14]

CC[N+](CC)(CC)CC
inactive: outcome [1] | Potency [2] | Potency [3] | Potency [4] | Potency [5] | Potency [6] | Potency [7] | Potency [8] | Potency [9] | Potency [10] | Potency [11] | Potency [12] | Potency [15] | Potency [13] | Potency [14] | activity, negative = cell killing [16, 19] -10.8% | activity, negative = cell killing [16, 20] -7.23% | activity, negative = cell killing [16, 21] -23.7% | Potency [17]

CCN(CC)CCOC(=O)C(O)(c1ccccc1)c1ccccc1
inactive: outcome [1] | Potency [2] | Potency [3] | Potency [4] | Potency [5] | Potency [6] | Potency [7] | Potency [8] | Potency [9] | Potency [11] | Potency [12] | Potency [15] | Potency [13] | Potency [14] | activity, negative = cell killing [16, 19] -7.05% | activity, negative = cell killing [16, 20] -0.674% | activity, negative = cell killing [16, 21] -16.9% | Potency [17]
